Sampled rows, rich in hits. Any-hit rate of the full collection: about 12%.
JMJD2A Tudor inh = JMJD2A Tudor domain (human) inhibition; Potency, µM (titrated, usually from 114 µM), without a hit: at the highest dose activity change, negative = inhibition, most hits filed as inhibitors; 4.4% of 390,000 active; AlphaScreen JMJD2A-Tudor / H3K4me3 peptide binding; note: % is set by controls: 0 for no effect and ±100 for the full control effect; nearly all actives have a fitted effect of over 50% in size
HP1b chromo inh = HP1-beta chromodomain-methylated histone interaction inhibition. P83916. AlphaScreen HP1-beta / biotin-H3K9me3 peptide binding. Potency, µM (titrated, usually from 114 µM), for inactives: at the top dose activity change, negative = inhibition, actives largely listed as inhibitors. 0.56% of 390,000 active; note: nearly all actives have a fitted effect of over 70% in size
Target sequence (P83916 whole entry, looked up): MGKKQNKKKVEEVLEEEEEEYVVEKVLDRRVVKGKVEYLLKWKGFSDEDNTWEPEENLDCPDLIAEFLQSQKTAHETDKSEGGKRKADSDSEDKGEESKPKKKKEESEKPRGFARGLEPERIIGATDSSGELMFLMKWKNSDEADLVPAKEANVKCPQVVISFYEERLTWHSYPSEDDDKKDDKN
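HP1-beta protein (50 nM final) preincubated 30 min at room temperature with biotinylated H3(1-18)K9me3 peptide (50 nM) in PBS pH 7.4, 0.01% Tween-20, then compound added for 30 min. AlphaScreen streptavidin donor/nickel chelate acceptor beads (10 ug/mL final), 30 min dark, luminescence read.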
Sfp PPTase inh = Sfp phosphopantetheinyl transferase inhibition; AID 1490; Biochemical Sfp PPTase activity, qHTS; Potency, µM, without a hit: largest response in the series, negative = inhibition, usual class: inhibitors; 3.5% of 310,000 active;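 note: the enzyme is Sfp with the accession as filed and its product quenches rhodamine fluorescence; 0% = enzyme reaction without inhibitor and -100% = no enzyme wells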
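Sfp 15 nM + cpd, 15 min RT; start w/ rhodamine-CoA 5 uM, BHQ-2-YbbR 12.5 uM (final); 50 mM Hepes pH 7.6, 10 mM MgCl2, 0.01% NP-40, 0.01% BSA; read 525/598 nm at 0 and 30 min.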
BAZ2B inh = BAZ2B (human) inhibition; Potency, µM (top dose mostly 114 µM), for inactives: at the highest dose activity change, negative = inhibition, hits mostly inhibitors; 4.4% of 360,000 active; AID 504333; AlphaScreen BAZ2B-H3K14Ac peptide displacement; note: % is set by controls: 0 for no effect and ±100 for the full control effect; nearly all actives have a fitted effect of over 60% in size
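AlphaScreen displacement of biotin-H3(5-23)K14Ac peptide (50 nM final) from BAZ2B (50 nM final) in PBS pH 7.4, 0.01% Tween-20; complex preformed 30 min RT, then compounds (top 110 uM) 30 min RT, beads 20 min dark.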
G9a inh = blocks human histone lysine methyltransferase G9a. Q96KQ7. G9a H3K9 monomethylation, AlphaScreen, 2 h. Potency, µM (top dose mostly 102 µM), for inactives: at the highest dose activity, negative = inhibition, hits mostly inhibitors. 8.8% of 350,000 active; note: % is set by controls: 0 for no effect and ±100 for the full control effect; nearly all actives have a fitted effect of over 75% in size
Target sequence (Q96KQ7 913-1193 limits assumed): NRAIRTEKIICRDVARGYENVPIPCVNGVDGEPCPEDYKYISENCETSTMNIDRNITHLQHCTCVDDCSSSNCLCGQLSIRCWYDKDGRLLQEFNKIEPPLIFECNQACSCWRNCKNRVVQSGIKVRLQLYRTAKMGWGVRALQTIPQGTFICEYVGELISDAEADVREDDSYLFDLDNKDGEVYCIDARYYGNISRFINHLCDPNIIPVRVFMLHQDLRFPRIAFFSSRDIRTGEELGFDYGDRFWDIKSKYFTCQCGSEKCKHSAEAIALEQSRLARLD
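Compounds were preincubated with 20 nM G9a for 15 min, after which biotinylated H3K9 peptide (500 nM) and SAM (20 uM) started a 2 h room-temperature reaction. Monomethylated product was quantified by antibody-based AlphaScreen chemiluminescence.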
* = called active by the depositor; [ ] = dose if it differs, or a comment. Calls come from the whole dose curve; as a rule, active = well fitted curve in the direction sought with a large enough effect; inconclusive = small, poorly fitted or top-dose-only effect, or another doubt; inactive = no such curve, though single readings can be large; an effect the other way counts as inactive or inconclusive. Potency is the fitted concentration of half-maximal effect.

`Cc1ncc(CN2CCC(n3nccc3NC(=O)c3ccccc3)CC2)s1` gave JMJD2A Tudor inh 0.0%, HP1b chromo inh 23.3%, Sfp PPTase inh 3.2%, BAZ2B inh -13.4% and G9a inh -9.3%.
Screening CCc1ccc(OCC(=O)OCC(=O)NCCNC(=O)COC(=O)COc2ccc(CC)cc2)cc1 returned JMJD2A Tudor inh 2.1%, HP1b chromo inh 21.5%, Sfp PPTase inh 17.6% and BAZ2B inh 4.1%.
Cc1csc(NC(=O)c2cccc([N+](=O)[O-])c2C(=O)O)n1 was read as JMJD2A Tudor inh -11.6%, HP1b chromo inh 30.8%, Sfp PPTase inh 10.6%, BAZ2B inh -7.6% and G9a inh -12.2%[0.501 µM].
Screening CC(C)(C)c1cc(CN2CCN(CCO)CC2)cc(C(C)(C)C)c1O returned JMJD2A Tudor inh -19.5%, HP1b chromo inh 24.6%, Sfp PPTase inh inconclusive, BAZ2B inh inconclusive and G9a inh inconclusive.
Screening COC(=O)c1cc(-c2ccc(Br)cc2)c2c(=O)[nH]c(=O)n(C)c2n1 returned JMJD2A Tudor inh -8.7%, HP1b chromo inh 17.6%, Sfp PPTase inh 11.2%, BAZ2B inh -12.2% and G9a inh -4.9%.
N=C1/C(=C\c2ccc(SCc3ccco3)o2)C(=O)N=C2SC=NN12 was read as JMJD2A Tudor inh inconclusive, HP1b chromo inh -0.1%, Sfp PPTase inh 79.4µM*, BAZ2B inh inconclusive and G9a inh 1.7%[59 µM].
`O=C(NCc1cn(-c2ccccc2)nc1-c1ccccc1)c1ccc([N+](=O)[O-])cc1` gave JMJD2A Tudor inh -21.0%, HP1b chromo inh 19.3%, Sfp PPTase inh -6.9%, BAZ2B inh -5.6% and G9a inh inconclusive.
For Nc1ccc(-n2cnc3cc([N+](=O)[O-])ccc32)cc1 the results were JMJD2A Tudor inh -6.6%, HP1b chromo inh 3.6%, Sfp PPTase inh 14.9%, BAZ2B inh -5.6% and G9a inh 4.7%[12.7 µM].
COC(=O)C1=C(CN2CCN(C)CC2)NC(=O)NC1c1cc(C)ccc1C (stereo not drawn) was read as JMJD2A Tudor inh -6.9%, HP1b chromo inh 23.1%, Sfp PPTase inh 3.4%, BAZ2B inh -3.1% and G9a inh 19.9%[59 µM].
For COC(=O)C1=C(C)N(Cc2cccnc2)C(=O)/C1=C\c1sccc1C the results were JMJD2A Tudor inh 44.7µM*, HP1b chromo inh 35.5µM*, Sfp PPTase inh -22.0% and BAZ2B inh 35.5µM*.
For COc1cccc(CSc2nc3n(n2)C(c2ccc(C(=O)O)cc2)C(C(=O)Nc2ccccc2)=C(C)N3)c1 (stereo not drawn) the results were JMJD2A Tudor inh -29.3%, HP1b chromo inh 25.0%, BAZ2B inh -14.8% and G9a inh -3.2%[59 µM].
O=C(NNS(=O)(=O)c1ccc2ccccc2c1)c1cccnc1 was read as JMJD2A Tudor inh 7.94µM*, HP1b chromo inh 9.6%, Sfp PPTase inh 2.3%, BAZ2B inh -0.4% and G9a inh -16.0%[59 µM].
`OCCN1CCN(CCC=C2c3ccccc3Sc3ccc(Cl)cc32)CC1` gave Sfp PPTase inh 1.1% and G9a inh inconclusive.
Screening Cc1c(C(=O)NCc2ccccc2)sc2nc3n(c(=O)c12)CCCCC3 returned JMJD2A Tudor inh inconclusive, HP1b chromo inh 33.2%, BAZ2B inh inconclusive and G9a inh 10µM*.
Screening O=C(Nc1ccc2nc(-c3cccs3)[nH]c2c1)c1ccco1 returned JMJD2A Tudor inh 0.0%, HP1b chromo inh 41.8%, Sfp PPTase inh 2.8%, BAZ2B inh 1.3% and G9a inh inconclusive.
For Cc1ccc(OCc2n[nH]c(=S)n2N)cc1C the results were JMJD2A Tudor inh inconclusive, HP1b chromo inh 21.5%, Sfp PPTase inh inconclusive, BAZ2B inh -18.7% and G9a inh inconclusive.
CN(CCOC(=O)/C=C/c1ccco1)Cc1ccccc1 was read as JMJD2A Tudor inh 25.1µM*, HP1b chromo inh inconclusive, Sfp PPTase inh 20µM*, BAZ2B inh 35.5µM* and G9a inh 14.1µM*.
Screening O=C1[C@@H]2C(c3ccc(F)cc3)=NO[C@@H]2C(=O)N1Cc1ccccc1 returned JMJD2A Tudor inh -6.8%, HP1b chromo inh 27.7%, Sfp PPTase inh 5.3%, BAZ2B inh 0.5% and G9a inh 0.9%.
Screening Cc1c(Cl)cccc1NC(=O)CSc1ncc2c(n1)-c1ccccc1N(C)S2(=O)=O returned JMJD2A Tudor inh -3.6%, HP1b chromo inh 20.5%, BAZ2B inh 0.2% and G9a inh -17.4%[59 µM].
N#Cc1nc(COc2ccc(Br)cc2)oc1N1CCCC1 was read as JMJD2A Tudor inh inconclusive, HP1b chromo inh inconclusive, Sfp PPTase inh -4.4%, BAZ2B inh 25.1µM* and G9a inh inconclusive.
`O=C(O)c1cccnc1SCC(=O)N1CCCc2ccccc21` gave JMJD2A Tudor inh inconclusive, HP1b chromo inh 8.4%, Sfp PPTase inh -18.3%, BAZ2B inh 79.4µM* and G9a inh -133.9%[59 µM].
O=C(N/N=C/c1ccc(N2CCOCC2)o1)c1ccccc1[N+](=O)[O-] was read as JMJD2A Tudor inh inconclusive, HP1b chromo inh -3.2%, Sfp PPTase inh 15.8µM*, BAZ2B inh -1.0% and G9a inh inconclusive.
Cc1cc(C(=O)NNC(=O)CCCCC(=O)NNC(=O)c2cc(C)[nH]n2)n[nH]1 was read as JMJD2A Tudor inh -15.3%, HP1b chromo inh 26.0%, Sfp PPTase inh 79.4µM*, BAZ2B inh 7.3% and G9a inh 3.98µM*.
For Cc1ccccc1OCC(O)CNCCOc1ccc(C(N)=O)cc1 (stereo not drawn) the results were Sfp PPTase inh 14.0% and G9a inh -37.8%[2.33 µM].
Screening O=C(CC1C(=O)NCCN1Cc1ccc(F)cc1)NC1CCCCCCC1 (stereo not drawn) returned JMJD2A Tudor inh 8.9%, HP1b chromo inh 34.7%, Sfp PPTase inh -6.3%, BAZ2B inh -22.6% and G9a inh 50.1µM*.
Screening C/[N+]([O-])=C\C1C(=O)CC(C)(C)CC1=O returned JMJD2A Tudor inh -2.8%, HP1b chromo inh 46.9%, Sfp PPTase inh 17.1%, BAZ2B inh -16.0% and G9a inh 2.2%.
Screening CC(=O)NN1C(=O)/C(=C\c2ccc(O)cc2)SC1=S returned JMJD2A Tudor inh -17.4%, HP1b chromo inh -16.5%, Sfp PPTase inh 10.8%, BAZ2B inh -33.9% and G9a inh inconclusive.

Screening data from PubChem.
